An excerpt weighted towards active compounds, which were near 4% of everything screened.
EBV LMP1 NFkB – Epstein-Barr LMP1 NF-kappaB reporter inhibition; LMP1-induced NF-kappaB luciferase reporter cells, luminescence; inhibition, % at 12.5 µM; 350,000 compounds, 0.69% hits; in the data active means inhibition above about 41%
TROY signal inh – blocks TROY-dependent signaling in reporter cells | Q293 LMP1-TROYcd NF-kB luciferase reporter, 4 h | AID 1347056 | 360,000 compounds, 0.98% hits | inhibition, % at 10 µM;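 active means compounds whose plate-normalised and pattern-corrected inhibition of the luciferase reporter signal at the single screening dose is 50% or more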
HIF-2a block – blocks HIF-2a reporter activity | 360,000 compounds, 0.72% hits | AID 624352 | inhibition, % at 18.8 µM | 786-0 RCC cells HIF-2a reporter, luciferase luminescence, overnight;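 active means inhibition of the luminescence signal of 40% or more relative to plate controls, in a single-dose primary screen at 18.75 µM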
MITF TRPM1 inh – inhibitors of MITF-driven TRPM1 promoter in melanoma cells. SK-MEL-5 TRPM1 promoter luciferase, 24 h. inhibition, % at 12.5 µM. 330,000 compounds, 0.83% hits;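 active means mean inhibition across replicates of 60% or more, whatever share of single replicates reaches that level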
TWEAK Fn14 block – inhibitors of TWEAK-Fn14 interaction signaling; 360,000 compounds, 2% hits; inhibition, % at 10 µM; TWEAK-stimulated Fn14 reporter cells, luciferase luminescence, 8 h; in the data active means inhibition above about 50%
Peg3 promoter – inhibitors of Peg3 promoter. HeLa PEG-Prom luciferase reporter, luminescence, overnight. inhibition, % at 20 µM. 360,000 compounds, 1.7% hits;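 active means inhibition of at least 50% at 20 µM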
A number is an active result; ! = a repeat was not active.

`CC(=O)Nc1cccc(NC(=O)CSc2ncc(-c3ccc(Cl)cc3)n2Cc2ccco2)c1` gave EBV LMP1 NFkB inactive, TROY signal inh 61, HIF-2a block inactive, MITF TRPM1 inh inactive, TWEAK Fn14 block 81 and Peg3 promoter inactive.
For Cn1c(=O)c2[nH]c(COc3ccc(C(C)(C)C)cc3)nc2n(C)c1=O the results were EBV LMP1 NFkB inactive, TROY signal inh inactive, HIF-2a block inactive, MITF TRPM1 inh inactive, TWEAK Fn14 block inactive and Peg3 promoter inactive.
`COc1cccc(-c2sc3ccccc3c2-c2ccc(OCCN3CCCC3)cc2)c1` gave EBV LMP1 NFkB inactive, TROY signal inh inactive, HIF-2a block inactive, MITF TRPM1 inh inactive, TWEAK Fn14 block inactive and Peg3 promoter 100.
`Cc1nc(C(=O)NNC(=O)c2ccc(Cl)cc2)cs1` gave EBV LMP1 NFkB inactive, TROY signal inh inactive, HIF-2a block inactive, MITF TRPM1 inh inactive, TWEAK Fn14 block inactive and Peg3 promoter inactive.
For CCCCCc1cc(=O)oc2c(C(CCN3CCCC3)c3cc(OC)c(OC)c(OC)c3)c(OC)cc(OC)c12 (stereo not given) the results were EBV LMP1 NFkB inactive, TROY signal inh inactive, HIF-2a block inactive, MITF TRPM1 inh 95, TWEAK Fn14 block inactive and Peg3 promoter 102.
Screening COc1ccc(C(=O)NC(=S)NNC(=O)c2ccc3ccccc3n2)cc1 returned EBV LMP1 NFkB 49, TROY signal inh inactive, HIF-2a block inactive, MITF TRPM1 inh inactive, TWEAK Fn14 block inactive and Peg3 promoter inactive.
Screening COCCC(=O)N1CCC(Oc2ccc(C(=O)NC3CCOC(C)(C)C3)cc2)CC1 (stereo not given) returned EBV LMP1 NFkB inactive, TROY signal inh inactive, HIF-2a block inactive, MITF TRPM1 inh inactive, TWEAK Fn14 block inactive and Peg3 promoter inactive.
For CCCC(Oc1ccc(Br)cc1)c1nc2c3cc(OC)c(OC)cc3nc(=S)n2[nH]1 (stereo not given) the results were EBV LMP1 NFkB inactive, TROY signal inh 62, HIF-2a block inactive, MITF TRPM1 inh inactive, TWEAK Fn14 block inactive and Peg3 promoter inactive.
For CN(C)S(=O)(=O)c1cc(NC(=O)COC(=O)CCSc2ccc(Cl)cc2)ccc1Cl the results were EBV LMP1 NFkB inactive, TROY signal inh inactive, HIF-2a block inactive, MITF TRPM1 inh inactive, TWEAK Fn14 block inactive and Peg3 promoter inactive.
For COc1cc(Nc2ccn3nc(-c4ccccc4Cl)cc3n2)cc(OC)c1OC the results were TROY signal inh inactive, HIF-2a block inactive, TWEAK Fn14 block 60.5 and Peg3 promoter inactive.
Screening Cc1ccc(OCc2nc(-c3ccccn3)no2)c(Br)c1 returned EBV LMP1 NFkB inactive, TROY signal inh inactive, HIF-2a block inactive, MITF TRPM1 inh inactive, TWEAK Fn14 block 84.8 and Peg3 promoter inactive.
Screening O=C1c2ccc(Oc3cccc([N+](=O)[O-])c3)cc2C(=O)N1c1ccccn1 returned EBV LMP1 NFkB inactive, TROY signal inh inactive, HIF-2a block inactive, MITF TRPM1 inh inactive, TWEAK Fn14 block inactive and Peg3 promoter inactive.
`CCOC(=O)N1CCC(NC(=O)CCC(=O)N2CCOc3ccccc32)CC1` gave EBV LMP1 NFkB inactive, HIF-2a block inactive, MITF TRPM1 inh inactive, TWEAK Fn14 block 64.3 and Peg3 promoter inactive.
`COc1ccc(CCNc2ccc(S(N)(=O)=O)cn2)cc1` gave EBV LMP1 NFkB inactive, TROY signal inh inactive, HIF-2a block inactive, MITF TRPM1 inh inactive, TWEAK Fn14 block inactive and Peg3 promoter inactive.
`COC(=O)CCCC[C@@H]1O[C@H](CCc2ccccc2)Cc2[nH]c(=S)[nH]c(=O)c21` gave TROY signal inh inactive, HIF-2a block inactive and TWEAK Fn14 block inactive.
CC(=O)N/C(=C\c1ccccc1)C(=O)OCc1cc(C)ccc1C was read as EBV LMP1 NFkB inactive, TROY signal inh inactive, HIF-2a block inactive, MITF TRPM1 inh inactive, TWEAK Fn14 block inactive and Peg3 promoter inactive.
For O=c1[nH]c(O)c(/C=C2\C=Nc3ccc(Br)cc32)[nH]1 the results were EBV LMP1 NFkB inactive, TROY signal inh inactive, HIF-2a block inactive, MITF TRPM1 inh inactive, TWEAK Fn14 block inactive and Peg3 promoter inactive.
For Cc1cc(C)c2c(N)c(C(=O)NN3CC(=O)N(c4ccccc4F)CC3=O)sc2n1 the results were EBV LMP1 NFkB inactive, TROY signal inh inactive, HIF-2a block inactive, MITF TRPM1 inh inactive, TWEAK Fn14 block 103 and Peg3 promoter inactive.
`Cc1cc2oc(=O)cc(CN3CCOCC3)c2c(C)c1Cl` gave EBV LMP1 NFkB inactive, TROY signal inh inactive, HIF-2a block inactive, MITF TRPM1 inh inactive, TWEAK Fn14 block inactive and Peg3 promoter inactive.
COC(=O)c1cccc(NC(=O)c2cc3ccccc3o2)c1 was read as EBV LMP1 NFkB inactive, TROY signal inh 69, HIF-2a block inactive, MITF TRPM1 inh inactive, TWEAK Fn14 block 102 and Peg3 promoter inactive.
O=C(CSc1nnc(-c2ccc3c(c2)OCCO3)o1)N1CCCC1 was read as EBV LMP1 NFkB inactive, TROY signal inh inactive, HIF-2a block inactive, MITF TRPM1 inh inactive, TWEAK Fn14 block 70.2 and Peg3 promoter inactive.
Cc1ccc(S(=O)(=O)CC(CN2CCCCC2)N2CCCCC2)cc1 (stereo not given) was read as EBV LMP1 NFkB inactive, TROY signal inh inactive, HIF-2a block inactive, MITF TRPM1 inh 69, TWEAK Fn14 block inactive and Peg3 promoter inactive.
`CC(C)c1ccccc1-n1c(SCC(=O)N2CCc3ccccc3C2)nc2ccccc2c1=O` gave EBV LMP1 NFkB inactive, TROY signal inh 54, HIF-2a block inactive, MITF TRPM1 inh inactive, TWEAK Fn14 block inactive and Peg3 promoter inactive.
Screening O=C(Nc1cccc(Cl)c1)Nc1nnc(CSCCOc2ccc(Cl)cc2)s1 returned EBV LMP1 NFkB 44, TROY signal inh 51, HIF-2a block inactive, MITF TRPM1 inh 67, TWEAK Fn14 block inactive and Peg3 promoter inactive.
Cc1cc(C)cc(N(CCC#N)C(=O)COC(=O)c2nc3nc(C)cc(C)n3n2)c1 was read as EBV LMP1 NFkB inactive, TROY signal inh inactive, HIF-2a block inactive, MITF TRPM1 inh inactive, TWEAK Fn14 block inactive and Peg3 promoter inactive.
For Cc1ccc(S(=O)(=O)N2CCN(C(=O)c3cc(-c4cccs4)nn3-c3ccccc3)CC2)cc1 the results were EBV LMP1 NFkB inactive, TROY signal inh inactive, HIF-2a block inactive, MITF TRPM1 inh inactive, TWEAK Fn14 block inactive and Peg3 promoter inactive.
`COc1nccc(-c2ccc(F)cc2)c1C#N` gave EBV LMP1 NFkB inactive, TROY signal inh inactive, HIF-2a block inactive, MITF TRPM1 inh inactive, TWEAK Fn14 block inactive and Peg3 promoter inactive.
O=C(/C(N=Nc1cccc(C(F)(F)F)c1)=C(/O)c1cccs1)C(F)(F)F was read as EBV LMP1 NFkB inactive, TROY signal inh inactive, HIF-2a block inactive, MITF TRPM1 inh inactive, TWEAK Fn14 block 57 and Peg3 promoter inactive.
Screening O=C(Nc1ccc(Cl)cc1)Nc1csc([N+](=O)[O-])c1 returned TROY signal inh inactive, HIF-2a block inactive, TWEAK Fn14 block 67 and Peg3 promoter inactive.
`CCn1ncc(/C=C/C(=O)c2ccccc2)c1C` gave EBV LMP1 NFkB inactive, TROY signal inh inactive, HIF-2a block inactive, MITF TRPM1 inh inactive, TWEAK Fn14 block 53 and Peg3 promoter inactive.
Screening O=Nc1c2cc3ccccc3[nH]c-2c2ccccc12 returned EBV LMP1 NFkB inactive, TROY signal inh inactive, HIF-2a block inactive, MITF TRPM1 inh inactive, TWEAK Fn14 block inactive and Peg3 promoter inactive.
C=CCn1c(C)cc(C(=O)CN2NS(=O)(=O)c3ccccc3C2=O)c1C was read as EBV LMP1 NFkB inactive, TROY signal inh 69, HIF-2a block inactive, MITF TRPM1 inh inactive, TWEAK Fn14 block inactive and Peg3 promoter inactive.
